# Sampled rows, rich in hits. Any-hit rate of the full collection: about 1.9%.
# BaF3 tox – counter-screen for JAK2V617F inhibitors: parental Ba/F3 viability inhibitors | AID 1486 | actives 1.1% (n = 220,000) | inhibition, % at 5.6 µM | CellTiter-Glo ATP luminescence;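 active = inhibition above a per-campaign cutoff, the mean inhibition of all tested compounds plus 3 SD, cut at about 27% in these data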;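 note: 0% = DMSO wells and 100% = JAK Inhibitor I control wells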
# KLF5 inh – kruppel-like factor 5 inhibition; DLD-1 KLF5 promoter-luciferase reporter, luminescence; inhibition, % at 5 µM; actives 0.23% (n = 290,000); AID 1700;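 active = inhibition above a per-plate limit of that plate's mean compound inhibition plus 3 SD, cut at about 60% in these data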;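 note: 0% = DMSO wells and 100% = LY294002 at 200 µM; higher means less KLF5 promoter-driven luciferase light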
# APP transl inh – APP translation inhibition; SH-SY5Y APP 5'UTR-luciferase reporter, luminescence; inhibition, % at 2 µM; actives 0.82% (n = 190,000);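 active = inhibition above a set limit, derived from the sample mean plus 3 SD, cut at about 45% in these data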
# IEC-6 cytotox – kills IEC-6 intestinal cells in KLF5 counter-screen | IEC-6 cytotoxicity, luminescence viability | actives 0.78% (n = 290,000) | inhibition, % at 5 µM; in the data active = inhibition above about 22%;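 note: 0% = plate median of test compound wells and 100% = cytotoxic reference compound wells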
# Ba/F3 V617F tox – loss of viability in JAK2V617F-driven Ba/F3 cells | Ba/F3 EpoR-JAK2V617F viability, ATP luminescence | inhibition, % at 5.6 µM | actives 1.1% (n = 220,000) | AID 1446;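 active = inhibition above the campaign mean plus 3 SD over all tested compounds, cut at about 24% in these data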;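 note: cytokine-independent growth of Ba/F3 cells driven by EpoR plus mutant JAK2; 0% = DMSO-treated cells and 100% = JAK inhibitor I control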
# * marks the source's active call; other numbers are inactive results; . = no result given.
SMILES,BaF3 tox,KLF5 inh,APP transl inh,IEC-6 cytotox,Ba/F3 V617F tox
CC1(C)CC(NC(=O)c2ccccc2)CC(C)(C)N1,.,-39,.,-6,.
COc1ccc(NC(=S)NN(C)C(=S)Nc2ccc(OC)cc2)cc1,4,-4,93*,14,1
COc1ccc(C(=O)c2cc([N+](=O)[O-])ccc2N2CCCC2)cc1,13,-5,61*,-4,5
O=S1(=O)CC(O)C(N(CCO)C(=S)Nc2ccccc2)C1 (centres undefined),-2,-12,.,-1,-2
COc1ccc(CNC(=O)CSc2nnc(-c3cccnc3)n2N)cc1,82*,5,0,0,6
CCOc1ccc(NS(=O)(=O)c2ccc(C(=O)N3CCN(c4ncccn4)CC3)cc2)cc1,31*,-16,6,0,21
O=C(O)c1cccnc1SCc1cn2cc(Cl)ccc2n1,-3,-33,.,-2,-1
COc1ccc(/C=C/c2c(-c3ccc(OC)cc3)oc3ccc(-c4ccc(OC)cc4)cc23)cc1,.,-4,.,4,.
NC(N)=Nc1nc(-c2ccccc2)c2ccccc2n1,2,3,-19,6,3
Cc1cccc(C(=O)NNC(=O)C2CCCO2)c1 (centres undefined),8,-46,-2,3,2
CC(=O)Nc1ccc(OCC(O)Cn2c(C)nc3ccccc32)cc1 (centres undefined),6,-44,4,5,4
COc1ccc(-n2c(CCC(=O)O)ccc2-c2ccccc2)cc1,29*,-34,-5,-8,18
CCc1cccc(NC(=O)CN(C)S(=O)(=O)c2cccs2)c1,1,-26,-7,-2,-4
C=CCNc1cc(N2CCCC2)ccc1[N+](=O)[O-],6,-4,57*,7,3
O=C(Oc1c(CN2CCOCC2)cc(Cl)c2cccnc12)c1ccccc1F,4,-8,75*,-1,0
CN1CCN(c2ccc([N+](=O)[O-])cc2C(=O)c2ccc(Br)cc2)CC1,2,-4,69*,6,-2
CC1CCN(S(=O)(=O)c2ccc(NC(=O)c3ccncc3)cc2)CC1,.,-37,.,3,.
N#C/C(C(=O)Oc1ccccc1)=C1\C=Cc2ccccc2N1,3,-33,-27,-2,1
COc1ccc(Cn2c(-c3ccc(C)cc3)c[n+]3ccccc23)cc1,71*,7,1,10,90*
Cc1nn(Cc2ccc(C(=O)Nc3nccs3)cc2)c(C)c1Cl,43*,56,1,13,39*
CCc1nnc(NC(=O)C(NC(=O)c2ccccc2Cl)C(C)C)s1 (centres undefined),1,14,10,-2,0
COc1cc2c3nnc(-c4ccc(F)cc4)c-3cn(Cc3ccccc3F)c2cc1OC,4,-15,53*,-2,1
Cc1cc(Br)ccc1OCC(=O)NNC(=O)c1ccc(NC(=O)C2CC2)cc1,3,5,45*,0,-2
CCCc1nc2oc3c(NCCCN(C)C)ncnc3c2c2c1CCCC2,69*,-31,.,-6,68*
CN1CCN(S(=O)(=O)c2ccc(N3CCN(S(=O)(=O)/C=C/c4ccccc4)CC3)nc2)CC1,47*,3,11,-1,1
SMILES,BaF3 tox,KLF5 inh,APP transl inh,IEC-6 cytotox,Ba/F3 V617F tox
COc1cccc(N2CCN(C(=O)c3[nH]c(C)c(C(C)=O)c3C)CC2)c1,35*,41,29,16,21
O=C(Sc1cccc2cccnc12)c1ccc(F)cc1,41*,17,71*,87*,43*
COc1cc(/C=C2/SC(N)=NC2=O)ccc1Oc1ccc([N+](=O)[O-])cc1[N+](=O)[O-],-2,5,-4,0,-4
O=C1CN(c2nc3ccccc3n3cnnc23)CC(=O)N1CCc1ccccc1,1,2,-10,0,-4
Nc1c(N=Nc2ccccc2F)c(=O)[nH]n1-c1ccccc1,7,-42,-61,5,4
O=[N+]([O-])c1ccc(Sc2cccc3cccnc23)c([N+](=O)[O-])c1,-1,-13,55*,0,-5
Cc1ccc(S(=O)(=O)NCc2ccncc2)c(C)c1C,84*,26,10,19,55*
CCOc1ccc(CN2CCNC(=O)C2CC(=O)OC)cc1 (centres undefined),0,-5,-11,0,0
CC(C)C(=O)Nc1nnc(CCN2CCOCC2)s1,4,-4,12,-3,-1
Clc1ccc(-c2c[n+](Cc3cccc(Cl)c3)c3n2CCC3)cc1,64*,-20,-10,0,77*
Cc1cc(/C=C2\C(=O)NN(c3ccccc3)C2=O)c(C)n1-c1ccccc1O,1,-55,.,0,-5
Cc1c(Cl)cccc1NS(=O)(=O)c1cccc2nsnc12,.,-23,.,1,.
CC[n+]1ccc(C)c2cc(S(=O)C(F)(F)F)ccc21 (centres undefined),27*,-15,-1,-2,16
Cc1ccc(C(=O)O/N=C/c2c(N3CCOCC3)n(C)c3ccccc23)cc1,3,8,70*,-4,-3
O=c1cc(CSc2nnc(-c3cccs3)n2Cc2ccccc2)nc2sc3ccccc3n12,55*,-6,5,2,43*
COc1ccc2nc(N=Nc3c(O)ccc4ccccc34)sc2c1,1,-2,69*,10,-3
COc1ccc(NS(=O)(=O)c2ccc(N3CCOCC3)c(NC(=O)c3cccc(F)c3)c2)cc1,41*,-37,-23,0,30*
Brc1ccc(C=Nc2ccc(Nc3ccccc3)cc2)s1,8,4,45*,7,2
O=C1C(Cl)=C(NCCN2CCCCC2)C(=O)c2ccccc21,26,10,95*,42*,7
Clc1ccc(CN2C3=NCCN3c3ccccc32)cc1,62*,-7,10,-2,0
C=CCc1cccc(/C=N/NC(=O)c2ccccc2Br)c1O,4,-35,16,22,-3
Cc1ccc(C(=O)/C=C\C(=O)c2ccc(C)cc2)cc1,3,-8,88*,-3,-2
O=C(N1CCN(c2ccccn2)CC1)N1c2ccccc2Sc2ccccc21,76*,19,94*,17,71*
Cn1c(=O)c2c(nc(NCc3cccnc3)n2Cc2ccc(Cl)cc2)n(C)c1=O,52*,2,-1,23*,50*
CCOC(=O)C1CCN(C(=O)C23CC4CC(CC(C4)C2)C3)CC1,2,1,5,3,1
SMILES,BaF3 tox,KLF5 inh,APP transl inh,IEC-6 cytotox,Ba/F3 V617F tox
O=C(O)CCn1c(=O)n(CCC(=O)O)c(=O)n(CCC(=O)O)c1=O,4,-28,-11,-3,-1
O=[N+]([O-])c1ccc(C[n+]2cc(-c3ccccc3)n3c2CCCCC3)cc1,10,10,4,0,-3
O=C(Nc1cccc(Cl)c1Cl)c1ccccc1OCC(=O)N1CCOCC1,.,-14,.,1,.
FC(F)Oc1ccc(-n2cc(-c3ccc(Cl)cc3)[n+]3c2CCCCC3)cc1,62*,16,.,2,54*
O=C(O)c1ccccc1N/N=C/c1c(Sc2nnnn2-c2ccccc2)nc2ccccn2c1=O,-4,0,.,4,5
O=C(O)c1ccccc1Nc1cccc(C(F)(F)F)c1,4,-24,4,2,-2
CCOC(=O)c1ccc2nc(Nc3nc4ccc(F)cc4s3)sc2c1,5,49,7,-7,-2

# Screening data as filed in PubChem.
